Screens as filed in PubChem BioAssay.
Compounds with a hit are over-represented: about 0.54% of the library has one in this group of screens.
TRPML1 blocker – human mucolipin-1 channel inhibition | TRPML1-inducible cells, Ca2+ dye fluorescence, FDSS; hits give low values; inhibition of EC80 agonist-evoked calcium signal | activity change, negative = inhibition, % (concentration not given with the values) | hit rate 0.02% among 390,000; in the data active = activity change below about -50%; inconclusive = between about -30% and that limit;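 also: stimulus is agonist 54-4 at its EC80 concentration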
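Tet-induced TRPML1-DL cells loaded with Ca8 no-wash calcium dye were read kinetically on FDSS. Compound addition was followed by EC80 agonist 54-4 (4 uM final); inhibition was read over 110 s.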
Vif-APOBEC3G blk – inhibitors of Vif-APOBEC3G interaction | Q9HC16 | HeLa A3G-eYFP + Vif (tagged APOBEC3G with the HIV-1 protein that degrades it), YFP fluorescence, overnight | Potency, µM (series often up to 46.1 µM), hits mostly inhibitors | hit rate 0.076% among 410,000 | AID 602310; also: nearly all actives have a fitted effect of over 60% in size
Target sequence (Q9HC16 whole entry, looked up): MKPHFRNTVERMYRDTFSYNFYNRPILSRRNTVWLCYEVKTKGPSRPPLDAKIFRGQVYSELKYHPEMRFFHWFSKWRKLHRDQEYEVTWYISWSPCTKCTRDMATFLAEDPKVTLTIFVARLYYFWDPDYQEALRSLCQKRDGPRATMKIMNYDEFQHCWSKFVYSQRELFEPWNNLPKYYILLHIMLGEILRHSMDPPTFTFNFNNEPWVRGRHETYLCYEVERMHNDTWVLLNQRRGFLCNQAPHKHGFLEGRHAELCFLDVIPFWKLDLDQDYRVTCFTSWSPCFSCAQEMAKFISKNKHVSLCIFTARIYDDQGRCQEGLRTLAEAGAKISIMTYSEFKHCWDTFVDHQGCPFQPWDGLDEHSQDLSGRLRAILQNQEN
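HeLa cells stably expressing Vif and C-terminally eYFP-tagged A3G, seeded overnight at 37 deg C, then exposed to compound by pintool overnight at 37 deg C. Rise in yellow fluorescence (Ex 488/Em 500-530, Acumen) marks blocked Vif-driven A3G degradation.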
AT treatment – potential ataxia-telangiectasia treatments restoring KAP-1 phosphorylation | F2112 A-T fibroblasts, KAP-1 phosphorylation AlphaLISA; neocarzinostatin DNA damage 30 min before lysis | Potency, µM (series often up to 57.5 µM), usual class: activators | hit rate 0.19% among 320,000; also: nearly all actives have a fitted effect of over 45% in size
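ATM-like activity read as KAP-1 phosphorylation via AlphaLISA donor/acceptor antibody pairs after lysis and 6 hr at 25C. Cells were ATM-null patient fibroblasts (F2112, hTERT), dosed 60 min, then exposed to the DSB inducer NCS for 30 min.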
TRPML1 agonist – human mucolipin-1 channel agonism; TRPML1-expressing cells, Ca2+ dye fluorescence, FDSS; AID 624414; activation, % (test concentration not listed); Q9GZU1; hit rate 0.12% among 410,000; in the data active = activation above about 50%; inconclusive = mostly about 30% to 49%
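Tetracycline-induced TRPML1-DL cells are seeded and incubated overnight before loading with a no-wash Ca2+ dye and quencher. Agonist activity is taken from the 110 s fluorescence read following compound pin-transfer on an FDSS, before EC80 54-4 challenge.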
Vif-APOBEC3F blk – Vif-A3F binding inhibition | HeLa A3F-eYFP + Vif (tagged APOBEC3F with the HIV-1 protein that degrades it), YFP fluorescence increase | Potency, µM (series often up to 46.1 µM) | hit rate 0.2% among 390,000; also: nearly all actives have a fitted effect of over 65% in size
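Fluorescence increase (Ex 488/Em 500-530) after overnight compound treatment at 37 deg C flags inhibition of Vif-driven A3F-eYFP loss in stable HeLa A3F-eYFP/Vif cells seeded overnight beforehand.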
Of the large screens only hits and unclear results are named; the others gave an inactive call. Unless noted, calls follow the shape of the dose curve; as a rule, active = well fitted curve in the direction sought with a large enough effect; inconclusive = small, poorly fitted or top-dose-only effect, or another doubt; inactive = no such curve, though single readings can be large; an effect the other way counts as inactive or inconclusive.

N#C[C@H]1[C@H](c2ccccc2)[C@](C#N)(C(=O)c2ccccc2)[C@@H]2C=Cc3ccccc3N21	AT treatment 16µM (no result: TRPML1 blocker, Vif-APOBEC3G blk, TRPML1 agonist, Vif-APOBEC3F blk)
COCCc1nn2c(=O)cc(COC(=O)COc3ccc(F)cc3)nc2s1	none (no result: AT treatment)
Cc1ccc(CC#N)c(-c2c(CC#N)ccc(C)c2C)c1C	TRPML1 agonist 78 (no result: AT treatment)
CCCCCn1c(CCCNC(=O)c2ccc(Cl)cc2)nc2ccccc21	none (no result: AT treatment)
CC1=CC(C)(C)N(C(=O)CN2C(=O)c3ccccc3C2=O)c2ccc(C)cc21	TRPML1 agonist 61.4
CCCOc1ccc(OCCOCCNCc2ccccc2)cc1	none
Oc1sc(C=Nc2ccccc2)c2ccccc12	Vif-APOBEC3G blk 11µM, TRPML1 agonist inconclusive, Vif-APOBEC3F blk 25µM
COc1ccc(C(=O)N2c3ccccc3C=CC2C#N)cc1 (configuration not stated)	Vif-APOBEC3G blk inconclusive
C=CCN1C(=O)/C(=C/c2ccc(OCC(=O)O)cc2)S/C1=N/c1nccs1	none
O=C(O)/C=C/c1cn(Cc2ccccc2)nc1-c1ccc(Cl)cc1	none
COc1ccc(-c2sc3ccccc3c2C#Cc2cncn2C)cc1	Vif-APOBEC3G blk inconclusive, AT treatment 32µM
O=C(NC1CCS(=O)(=O)C1)c1cc2c(=O)n3ccccc3nc2n1Cc1ccccc1 (configuration not stated)	none (no result: AT treatment)
Oc1ccccc1-c1nc(NCc2cccnc2)c2ccccc2n1	Vif-APOBEC3F blk inconclusive (no result: TRPML1 blocker, TRPML1 agonist)
CN(C)c1ccc(NC(=O)CSC2=Nc3ccccc3C3=NC(CCC(=O)NCc4cccs4)C(=O)N23)cc1 (configuration not stated)	none (no result: AT treatment)
Cc1ccc2nc3c(cc(C(=O)NC4CCS(=O)(=O)C4)n3Cc3ccccc3)c(=O)n2c1 (configuration not stated)	AT treatment 32µM
CCOc1ccc(-c2nnc(SCC(=O)Oc3ccccc3)o2)cc1	none (no result: AT treatment)
COc1ccc(-c2sc3ccccc3c2C#CC2(O)CCCCC2)cc1	AT treatment 32µM
Cc1cc(C)c2c(=O)c3c(oc2c1)C(=O)N(CCO)C3c1cccc(O)c1 (configuration not stated)	TRPML1 blocker -56
Cc1cc(N)c(NC2=CC(=O)CC(C)(C)C2)cc1C	TRPML1 agonist 59.5
CC1(C)N=C(N)N=C(N)N1c1cccc(CN)c1	AT treatment 28µM
C=CCN1C(=O)/C(=C/c2ccc(O)c(OC)c2)S/C1=N/c1nccs1	Vif-APOBEC3G blk inconclusive, Vif-APOBEC3F blk 31.6µM
Cc1ccc(NC2=CC(=O)CC(C)(C)C2)cc1F	none
CC1=CC(C)(C)Nc2ccc(OC(=O)c3ccco3)cc21	Vif-APOBEC3G blk 11µM, Vif-APOBEC3F blk inconclusive
Cc1cccn2c(=O)c3cc(C(=O)NC4CCCCC4)c(=N)n(CCN4CCOCC4)c3nc12	AT treatment 16µM (no result: TRPML1 blocker, TRPML1 agonist)
CC1=C(C(=O)N(C(C)C)C(C)C)CC(CC(=O)NC2CCCCC2)C(=O)N1Cc1ccc(F)cc1 (configuration not stated)	none (no result: TRPML1 blocker, AT treatment, Vif-APOBEC3F blk)
O=C(Nc1ccccc1Oc1ccccc1)c1cccs1	AT treatment 3.5µM
COc1cc(/C=C/c2ccnc3ccccc23)ccc1N(C)C	Vif-APOBEC3G blk inconclusive, TRPML1 agonist 57.7 (no result: TRPML1 blocker, AT treatment, Vif-APOBEC3F blk)
O=C(O)c1ccc(S(=O)(=O)N[C@H](Cc2ccc([N+](=O)[O-])cc2)C(=O)O)cc1	none (no result: TRPML1 blocker, Vif-APOBEC3G blk, TRPML1 agonist, Vif-APOBEC3F blk)
COc1cc(-c2cc(-c3ccc(N)cc3)[nH]c(=O)c2C#N)cc(OC)c1OC	Vif-APOBEC3F blk inconclusive
CSc1ccccc1NC(=O)c1cccs1	none
O=C(c1ccc(Br)s1)N1CCN(Cc2ccc3c(c2)OCO3)CC1	TRPML1 blocker -51
CC1=CC(C)(C)Nc2ccc(OC(=O)c3cccnc3)cc21	Vif-APOBEC3G blk inconclusive, Vif-APOBEC3F blk inconclusive (no result: AT treatment)
CN(C)CC(C(=O)c1ccccc1)c1ccccc1 (configuration not stated)	Vif-APOBEC3G blk inconclusive, AT treatment 32µM
Oc1c(C=Nc2cccnc2)sc2ccccc12	none
Nc1nonc1-c1nc2ccccc2n1CC(=O)Nc1cccc(C(F)(F)F)c1	Vif-APOBEC3G blk inconclusive, Vif-APOBEC3F blk 25.1µM (no result: AT treatment)
CSCC[C@H](NC(=O)[C@H](Cc1ccccc1)n1c(=O)[nH]c2ccccc2c1=O)C(=O)N1CCC[C@@H]1C(=O)O	Vif-APOBEC3G blk 10µM (no result: TRPML1 blocker, TRPML1 agonist)
Brc1cccc(-c2nnn3c2nc(N2CCCCC2)c2ccccc23)c1	none (no result: AT treatment)
CN(C)c1ccc(C=Cc2ccnc3ccccc23)cc1N	none (no result: TRPML1 blocker, AT treatment, Vif-APOBEC3F blk)
N=C1S/C(=C\c2ccc(-c3cccc(Cl)c3)o2)C(=O)N1c1nccs1	Vif-APOBEC3F blk 25µM
CCOc1ccc2c(c1)/C(=C(\C(Cl)=C(Cl)Cl)[N+](=O)[O-])N2	Vif-APOBEC3G blk inconclusive, Vif-APOBEC3F blk inconclusive
COc1cc(N(C)C)c(OC)cc1/C=C/c1ccnc2ccccc12	Vif-APOBEC3G blk 7.08µM, TRPML1 agonist inconclusive (no result: TRPML1 blocker, AT treatment, Vif-APOBEC3F blk)
OCCCn1c(C2CCCN2c2nc(-c3ccc(Cl)cc3)cs2)nc2cc(Cl)c(Cl)cc21 (configuration not stated)	Vif-APOBEC3F blk 22.4µM (no result: AT treatment)
CC(=O)c1ccc(NC(=O)C2CCN(c3nnc(C)c4c(C)n(-c5ccccc5)nc34)CC2)cc1	Vif-APOBEC3G blk inconclusive (no result: AT treatment)
N#Cc1ccc(C[C@H](C(=O)O)N2C(=O)c3ccc(C(=O)O)cc3C2=O)cc1	none (no result: TRPML1 blocker, Vif-APOBEC3G blk, TRPML1 agonist, Vif-APOBEC3F blk)
N#Cc1c(-c2ccccc2)cc(-c2ccccc2)[nH]c1=O	AT treatment 0.79µM
CC(=NNC(=O)c1ccncc1)c1ccc2ccccc2c1O	Vif-APOBEC3G blk inconclusive, TRPML1 agonist 79.5, Vif-APOBEC3F blk inconclusive (no result: AT treatment)
CN(C)c1cccc2c(S(=O)(=O)N3CCOCC3)cccc12	none
CN(C)c1ccc(N=Cc2ccncc2)cc1	none (no result: TRPML1 blocker, AT treatment, Vif-APOBEC3F blk)
Oc1c(C=Nc2ccccc2)sc2ccccc12	Vif-APOBEC3G blk inconclusive
CCOC(=O)/C(=C/C=C1\Sc2cc(OCC)c(OCC)cc2N1CC)C(C)=O	TRPML1 agonist 77.4
CC(C)OCCCn1c(=O)c2ccccc2n2c(-c3cc(Cl)ccc3O)nnc12	none (no result: AT treatment)
CCOc1ccc(C2c3cc(OC)c(OC)cc3CC(=O)N2c2ccccc2)cc1 (configuration not stated)	TRPML1 blocker -50.7
Oc1sc(C=Nc2ccc(F)cc2)c2ccccc12	Vif-APOBEC3G blk inconclusive, Vif-APOBEC3F blk 2.8µM
CCOC(=O)CSc1ccc2ccccc2n1	none
C=C1C(=O)C=C2CN(C(=O)c3ccccc3)[C@@](Cc3ccc(F)cc3)(C(=O)OC)[C@@H]12	Vif-APOBEC3G blk 7.1µM
Cc1ccc(-n2nc3c(N4CCCC(C(=O)NCc5ccccc5C)C4)nnc(C)c3c2C)cc1 (configuration not stated)	Vif-APOBEC3F blk 12.6µM (no result: AT treatment)
CCCC(=O)N(c1ccc2oc3c(c2c1)CCCC3)S(=O)(=O)c1ccc(CC)cc1	TRPML1 agonist 63.8 (no result: AT treatment)
CCN(CC)c1nc(C)c(C(=S)Nc2cc([N+](=O)[O-])ccc2Cl)s1	Vif-APOBEC3F blk 11µM
